The source made the active and inactive calls.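 The calls were made as follows: active = calcium signal rise more than 3 SD above the low-dose agonist control mean, in both duplicate plates and the primary screen; inactive = the rest.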
Assay: calcium flux enhancement in mu-opioid HEK293 cells, confirmation, counter-screen for TRPC4 allosteric potentiator project, cell-based, HEK293 mu-opioid receptor line (AID 449724);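 also: HEK293 cells carrying mu-opioid receptor only with no TRPC4 channel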
Details: Fluo-4 calcium flux, at 10 µM, compound added before EC20 DAMGO stimulus
With `CN(C)C(CNC(=O)c1oc2ccccc2c1CSc1ncn[nH]1)c1ccco1` (centres undefined) the outcome was “inactive”. For `Cc1nn(-c2ccccc2)c(Cl)c1CN(C(=O)CCl)c1ccc(Cl)cc1`, the outcome was “inactive”. For `COc1ccccc1N1CCc2c(C)nc3c(OC)cccc3c21`, the outcome was “inactive”. In the case of `Cc1cc(CN2CCCC(C(=O)Nc3ccc(-c4nc5ccccc5[nH]4)cc3)C2)n[nH]1` (centres undefined), the outcome is reported as “inactive”. For `CCCCNCC1C(Oc2ccc(Cl)cc2)C(=O)N1c1ccccc1C` (centres undefined), the outcome was “inactive”. For `O=C1COc2ccc(N3C(=O)C=CC3=O)cc2N1`, the outcome was “inactive”. In the case of `Cc1nc2scc(-c3ccccc3)c2c(=O)n1N=C1C=CC(=O)C=C1`, the outcome is reported as “inactive”. In the case of `CCOC(=O)C1=NN(c2ccccc2C)C2=NC(C)=C(C(=O)OC)C(c3cccc(OC)c3)N12` (centres undefined), the outcome is reported as “inactive”. For `N/C(Cc1cccc2ccccc12)=N\OC(=O)c1cccs1`, the outcome was “inactive”. In the case of `CCCSc1nc(N)nc(-c2cccs2)c1C#N`, the outcome is reported as “inactive”. For `Cc1ccc(NC(=O)c2cc(N3C(=O)C=CC3=O)ccc2N2CCOCC2)cc1`, the outcome was “inactive”. For `Cc1ccc(NC(=O)CNc2ccccc2CN(C)C2CCCCC2)cc1`, the outcome was “inactive”. For `CC1(C)CC(NC(=O)c2cc(COc3cccc(C(F)(F)F)c3)on2)CCO1` (centres undefined), the outcome was “inactive”. For `COc1ccc(C2=NN(C(=O)c3ccccc3)C(c3ccc(OC)c(OC)c3)C2)c(O)c1` (centres undefined), the outcome was “inactive”. With `CCCn1nc([N+](=O)[O-])c(C(C#N)c2nc3ccccc3o2)c(Cl)c1=O` (centres undefined) the outcome was “inactive”. For `COc1ccc(C(CNc2ccc(C(F)(F)F)cn2)N(C)C)cc1OC` (centres undefined), the outcome was “inactive”. In the case of `COc1cccc(C2=NN(C(=O)c3ccco3)C(c3ccco3)C2)c1` (centres undefined), the outcome is reported as “inactive”. In the case of `c1ccc(Cn2c(NCc3ccco3)nc3ccccc32)cc1`, the outcome is reported as “inactive”. In the case of `CC(=O)c1ccc2c(c1)N(C)c1ccccc1S2`, the outcome is reported as “inactive”. With `CCOC(=O)C1CCN(CC(O)COc2ccc(C(C)(C)C)cc2)CC1` (centres undefined) the outcome was “inactive”. In the case of `CC(C)C1=Nc2cccc3cccc(c23)N1`, the outcome is reported as “inactive”. With `Cc1cccc2nc(CSc3ccc(Cl)cc3)cn12` the outcome was “inactive”. With `O=C(NC1CCCCC1)N1CCN(C(c2ccccc2)c2ccccc2)CC1` the outcome was “inactive”. With `COc1cc(CNC2CCCC2)c(Br)cc1OCc1ccccc1` the outcome was “inactive”. For `COc1ccc(Nc2cc(C)nc3ccc(OC)cc23)cc1`, the outcome was “inactive”. With `Cc1ccc(NC(=S)N(CCCN(C)C)Cc2cc3cc4c(cc3[nH]c2=O)OCO4)c(C)c1` the outcome was “inactive”. In the case of `COc1ccc(CN2CCN(Cc3ccc(C(F)(F)F)cc3)CC2)c(OC)c1`, the outcome is reported as “inactive”. With `Cn1cc(CNCC2CCCO2)c(-c2ccc(Oc3ccccc3)cc2)n1` (centres undefined) the outcome was “inactive”. In the case of `CCCCCCCCCCCCOC(=O)C[N+](C)(C)C`, the outcome is reported as “inactive”. In the case of `CN(C)CCCN(C(=O)c1ccc(S(=O)(=O)N2CCCC2)cc1)c1nc2c(F)cc(F)cc2s1`, the outcome is reported as “inactive”. For `C=C(c1ccc(O)cc1)c1ccc(O)cc1`, the outcome was “inactive”. For `C/C(N)=C(/C#N)C(=O)COC(=O)CC12CC3CC(CC(C3)C1)C2`, the outcome was “inactive”. For `Cc1cccc2cc(CN(CCCN(C)C)C(=S)NCCc3ccccc3)c(=O)[nH]c12`, the outcome was “inactive”. For `Nc1cc(C(F)(F)F)ccc1Nc1ccccc1`, the outcome was “inactive”. With `CCC(C)NC(C(=O)Nc1ccc(Cl)c([N+](=O)[O-])c1)c1ccccc1` (centres undefined) the outcome was “inactive”. With `COCCn1c(SCc2cccc([N+](=O)[O-])c2)nc2ccccc2c1=O` the outcome was “inactive”. For `O=C(Nc1cccc(Cl)c1)N1CCN2C(=O)c3ccccc3C12c1ccccc1` (centres undefined), the outcome was “inactive”. In the case of `CC(C)n1c(NCc2c[nH]c3ccccc23)nc2ccccc21`, the outcome is reported as “inactive”. With `Cc1nn(-c2ccccc2)c2[nH]c(C(F)(F)F)cc(=O)c12` the outcome was “inactive”.

Source: PubChem BioAssay
